Assay results as given in PubChem BioAssay (NCI).
Compounds without any hit were thinned out: in the full panel of roughly 79,000, 15% have a hit. A number with no mark means an inactive call. The source made the active and inactive calls. Rule as the data show it: active = growth inhibition above about 70%; inactive = the rest.

Key:
[1] = NCI Yeast Anticancer Drug Screen. Data for the rad50 strain (AID 155);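 also: 0% = growth of vehicle-only cultures of the same strain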; conditions: S. cerevisiae rad50 strain growth inhibition, hits give high values
Method in brief: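 DNA repair mutant yeast, compound exposure, growth read-out; inhibition is taken relative to vehicle.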

[2] = NCI Yeast Anticancer Drug Screen. Data for the mec2-1 strain (AID 157); conditions: S. cerevisiae mec2-1 strain, hits give high values
Method in brief: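 mec2-1 yeast strain, carrying an alteration in DNA damage repair or cell cycle control, was exposed to compounds; growth inhibition was measured relative to vehicle-treated controls.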

[3] = NCI Yeast Anticancer Drug Screen. Data for the sgs1 mgt1 strain (AID 161);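 also: 0% = growth of cultures given vehicle only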; conditions: S. cerevisiae sgs1 mgt1 strain, hits give high values
Method in brief: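 Growth of a repair-deficient yeast mutant was monitored after compound treatment and expressed as inhibition relative to vehicle-treated cultures.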

[4] = NCI Yeast Anticancer Drug Screen. Data for the cln2 rad14 strain (AID 165);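 also: 0% = growth equal to vehicle treated cultures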; conditions: S. cerevisiae cln2 rad14 strain, hits give high values
Method in brief: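 Yeast carrying cln2 and rad14 alterations (cell cycle control and DNA damage repair) were exposed to compounds. Growth inhibition was measured against vehicle-treated controls.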

[5] = NCI Yeast Anticancer Drug Screen. Data for the bub3 strain (AID 167); conditions: S. cerevisiae bub3 mutant strain, hits give high values
Method in brief: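 In this screen, a yeast mutant lacking normal mitotic checkpoint function is challenged with compound. Relative growth versus vehicle gives the inhibition value.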

[6] = NCI Yeast Anticancer Drug Screen. Data for the mlh1 rad18 strain (AID 175); conditions: S. cerevisiae mlh1 rad18 strain growth inhibition, hits give high values
Method in brief: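 Growth inhibition of the yeast strain was measured after compound exposure and expressed relative to vehicle-treated controls. The strain carries defined defects in DNA damage repair.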

[7] = at 5.0 µM (retest, dose inferred, filed as 0.5)
[8] = at 50.0 µM (retest, dose inferred, filed as 5.0)

Row | Structure (SMILES) | growth inhibition [1, 7] | growth inhibition [1, 8] | growth inhibition ([1]; at 50.0 µM) | growth inhibition [2, 7] | growth inhibition [2, 8] | growth inhibition ([2]; at 50.0 µM) | growth inhibition [3, 7] | growth inhibition [3, 8] | growth inhibition ([3]; at 50.0 µM) | growth inhibition [4, 7] | growth inhibition [4, 8] | growth inhibition ([4]; at 50.0 µM) | growth inhibition [5, 7] | growth inhibition [5, 8] | growth inhibition ([5]; at 50.0 µM) | growth inhibition [6, 7] | growth inhibition [6, 8] | growth inhibition ([6]; at 50.0 µM)
1 | OC1CN(C2CCCCC2)CC1C1(O)CCN(C2CCCCC2)C1 (stereo not given) | 0% | 6% | 20.1% | 1% | 5% | -2.75% | 0% | 11% | 12.8% | 4% | 10% | 65.7% | 1% | 15% | -5.85% | 3% | 10% | 20.2%
2 | C[C@@]12C[C@@H](Br)[C@H](Br)C[C@]1(C)O2 | 0% | 16% | 94.5% (active) | -1% | 8% | 98.7% (active) | 0% | 15% | 98.1% (active) | -2% | 2% | 64.5% | -6% | 0% | 55% | -1% | 6% | 93.2% (active)
3 | COc1ccc(C(=O)CCc2c[nH]c3ccccc23)c(O)c1 | 2% | 43% | -1.85% | -9% | 22% | 13.8% | 11% | 46% | 36% | 22% | 72% (active) | 14.2% | 12% | 79% (active) | 23.5% | -9% | 79% (active) | -13.3%
4 | O=C(O)c1cc2ccc3cccc4ccc(c1)c2c34 | 4% | 93% (active) | 80.3% (active) | 1% | 89% (active) | 70.7% (active) | 3% | 94% (active) | 87.3% (active) | -4% | 92% (active) | 77.8% (active) | -3% | 90% (active) | 88.4% (active) | 9% | 94% (active) | 86% (active)
5 | CC(O)C(O)C(O)C(O)C(O)C(=O)O (stereo not given) | -2% | -6% | 18.4% | -2% | -1% | 10.9% | -1% | -2% | -9.1% | 4% | -3% | 1.95% | 0% | 4% | 45.7% | -1% | -7% | -10.9%
